# Assay results from PubChem BioAssay AID651657 (Broad Institute, 2012).
# Measured potencies and affinities stand elsewhere. Unmarked numbers belong to inactive results.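 The calls were made as follows: active = signal falls, with fitted half-maximal concentration at most twice the top valid dose tested; inconclusive = flat curve with partial signal loss, or poor curve fit; inactive = the rest, including signal rising instead.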
# Target: DNA repair and recombination protein RAD54-like (Homo sapiens) (UniProt Q92698)
# Sequence (Q92698 whole entry, looked up): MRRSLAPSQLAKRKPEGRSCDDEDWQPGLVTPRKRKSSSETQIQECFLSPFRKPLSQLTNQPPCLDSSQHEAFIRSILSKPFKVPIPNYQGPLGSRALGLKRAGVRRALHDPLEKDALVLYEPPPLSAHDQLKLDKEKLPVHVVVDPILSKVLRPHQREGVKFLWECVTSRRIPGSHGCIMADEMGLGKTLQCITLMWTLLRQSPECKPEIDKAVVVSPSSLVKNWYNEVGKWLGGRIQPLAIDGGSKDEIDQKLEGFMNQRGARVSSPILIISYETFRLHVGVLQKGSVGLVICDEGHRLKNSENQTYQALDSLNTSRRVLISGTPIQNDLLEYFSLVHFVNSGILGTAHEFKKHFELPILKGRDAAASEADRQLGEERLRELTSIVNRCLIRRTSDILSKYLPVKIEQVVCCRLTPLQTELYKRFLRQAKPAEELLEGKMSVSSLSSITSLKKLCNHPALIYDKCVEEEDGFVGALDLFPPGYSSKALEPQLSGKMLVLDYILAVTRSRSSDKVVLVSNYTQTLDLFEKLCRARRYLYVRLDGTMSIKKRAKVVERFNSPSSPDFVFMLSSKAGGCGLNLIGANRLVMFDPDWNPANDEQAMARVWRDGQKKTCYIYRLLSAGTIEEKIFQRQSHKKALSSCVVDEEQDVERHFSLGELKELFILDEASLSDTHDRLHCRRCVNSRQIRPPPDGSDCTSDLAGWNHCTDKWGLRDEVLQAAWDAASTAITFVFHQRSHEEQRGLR
# Experiment: RAD54 Holliday junction migration blockers – biochemical, fluorescence, cherry-picked samples, dose series, confirmation (AID 651657)
# Conditions: RAD54 branch migration, FAM/BHQ fluorescence, 60 min; series mostly up to 50 µM; activity change, negative = inhibition: at the top concentration
row,Compound,"activity change, negative = inhibition [%]"
1,CCN1CCN(c2ccc(N)c(C)c2)CC1,-10.9
2,Nc1ccnn1C1CCNCC1,0.708
3,Nc1ccc(CCN2CCCC2)cc1,-2.84
